Shiga toxin inh = A qHTS for Small Molecule Inhibitors of Shiga Toxin. Vero cells, Shiga toxin protein synthesis inhibition reporter. inhibition, % at 38.7 µM. actives 9.2% (n = 290,000); in the data active = inhibition mostly above about 28%, no sharp cut-off; inactive = mostly below about 43%; note: 0% is about no effect
Cycloheximide cs = Cycloheximide Counterscreen for Small Molecule Inhibitors of Shiga Toxin; cell reporter, cycloheximide protein synthesis inhibition counterscreen; actives 12% (n = 300,000); max response, %; in the data active = max response mostly above about 13%, no sharp cut-off; inactive = mostly below about 14%; note: read at 38.3 µM for the half of the compounds with a filed dose; 0% is about no effect
SARS PLpro yeast = qHTS of Yeast-based Assay for SARS-CoV PLP | Potency, µM (doses to about 32.9 µM), inactives show at the top dose activity, positive = growth rescue, actives largely listed as activators | AID 485353, 2010 | S. cerevisiae expressing SARS-CoV PLpro, growth rescue | actives 0.19% (n = 330,000); note: potency is the fitted concentration of half-maximal effect; 0% is about no effect; nearly all actives have a fitted effect of over 55% in size
NS1 function inh = qHTS Assay for Inhibitors of Influenza NS1 Protein Function | Potency, µM (highest dose often 46.1 µM), without a hit: top-dose activity, positive = more growth | actives 0.4% (n = 270,000); note: potency is the fitted concentration of half-maximal effect; actives are rising curves; nearly all actives have a fitted effect of over 50% in size
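OD600 was taken as the measure of yeast growth restored by compound in an NS1-expressing S. cerevisiae strain. Cells had been washed out of glucose medium and diluted 1:100 into galactose -URA medium, pH 6.0.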
NS1 inh valid = Assay for Inhibitors of Influenza NS1 Protein Function: Hit Validation; activity change, negative = inhibition, % at 32.9 µM; 1,400 tested, under 10 active; influenza NS1 function cell assay, 15-point titration; AID 492980, 2010; shares compounds with NS1 function inh; note: 0% is about no effect
Flu PR8 replic = Assay for Inhibitors of Influenza NS1 Protein Function: Influenza virus replication assay in MDCK cells infected with virus A/PR/8/34 | virus titer (log TCID50), log10 TCID50 at 5 µM | AID 504647, 2011 | shares compounds with NS1 function inh | actives 30% (n = 95) | MDCK infected influenza A/PR/8/34, virus titer TCID50; active compounds read low; call rule not given here
* marks the source's active call; other numbers are inactive results; u = inconclusive; x = not tested or not shown. In the library only some 12% were active in any assay of this set; here they are far more common. Unless noted, calls come from the whole dose curve.

SMILES	Shiga toxin inh	Cycloheximide cs	SARS PLpro yeast	NS1 function inh	NS1 inh valid	others
CCOC(=O)C1=C(O)C(=O)N(Cc2cccnc2)C1c1ccc(OC)cc1 (centres undefined)	-7	1	0%	5%	x
O=C(c1ccc2c(=O)n(CC3CCCO3)c(=S)[nH]c2c1)N1CCN(c2ccccc2)CC1 (centres undefined)	15	-2	-3%	u	0
COC(=O)c1ccccc1NC(=O)C1CCCCC1C(=O)O (centres undefined)	-6	-3	2%	5µM*	3
CC1=Nc2nc(N3CCCCC3)c(C#N)c3c4c(nc(c23)N1)N(c1ccc(C(C)C)cc1)C(=O)C4	-13	-1	-3%	11µM*	12
COc1ccc(CN2CCN(Cc3ccccc3)C(CCO)C2)cc1OC (centres undefined)	-3	-2	1%	0%	x
c1cc(N2CCCC2)ccc1C(c1nnnn1C1CCCCC1)N1CCOCC1 (centres undefined)	-20	-8	0%	11µM*	5
CC(=O)Nc1ccc(CN2CCCN(C)CC2)cc1	-8	0	0%	4%	x
CCc1ccc(N2C(=O)CC(c3ccc(F)cc3)C3=C2COC3=O)cc1 (centres undefined)	-7	-1	5%	x	x
O=C(CCS(=O)(=O)c1cccs1)Nc1ccc(C(=O)NC2CCN(Cc3ccccc3)CC2)cc1	26	12	-2%	x	x
COc1cc(CNCc2ccccc2)c(Br)cc1OC1CCCC1	-6	-2	-1%	-5%	x
CCOc1cc(/C=C2\C(=O)NC(=O)N(CCc3ccc(F)cc3)C2=O)ccc1O	-10	-2	0%	0.35µM*	30
N/C(=N\OC(=O)CCCc1ccccc1)c1ccc(Br)cc1	-23	11	-11%	0%	x
COCC(C)N=C1NN=C(c2c[nH]c3ccccc23)CS1 (centres undefined)	53*	64*	13%	u	-2
Nc1cc2c(cc1C(=O)c1ccccc1)OCCO2	-16	-3	8%	-12%	x
CCOc1cc(/C=N/NC(=O)COc2ccc(Cl)cc2)ccc1OS(=O)(=O)c1ccccc1	16	6	22%	2µM*	u	Flu PR8 replic=7.7
COC(=O)COc1ccc2c(c1)O/C(=C\c1cccc([N+](=O)[O-])c1)C2=O	-3	-4	2%	2%	x
Cc1cnn(-c2cc(N/N=C/c3ccccc3Cl)ncn2)c1	-11	2	3%	14µM*	-14
Cc1ccc(N(CC(=O)NCCSc2ccccn2)S(=O)(=O)c2ccc(F)cc2)cc1	-6	1	0%	-3%	x
CC(C)(CN1CCCC1)NS(=O)(=O)c1ccc(Cl)cc1	-2	-5	-1%	u	-1
C=CCNC(=O)/C(=C\C=C\c1ccccc1)NC(=O)c1ccc(OCCCC)cc1	15	0	-13%	11µM*	u
CCc1ccccc1NC(=S)/N=C(\N)Nc1nc(C)c2cc(C)ccc2n1	11	3	16%	u	-29
Cc1cc(OCC(=O)N[C@@H](CSCc2ccccc2)C(=O)O)c2c(C)c(C)c(=O)oc2c1	-10	-1	0%	13µM*	u
CCOc1cc(/C=C2\C(=O)N(Cc3ccc(C)cc3)C(C)=C2C(=O)OC)ccc1O	-13	-3	2%	14µM*	-2
O=C(Nc1ccc2c(c1)OCO2)C1CCN(C(=O)c2ccc(Cl)cc2)CC1	-3	1	-1%	-8%	x
Cc1ccc(Cl)cc1S(=O)(=O)N1CCC(C(=O)NC2CCN(Cc3ccccc3)CC2)CC1	1	-2	-2%	-7%	x
SMILES	Shiga toxin inh	Cycloheximide cs	SARS PLpro yeast	NS1 function inh	NS1 inh valid	others
Cc1ccc(NC(=O)N2CCC(C(=O)c3ccc(F)cc3)CC2)cc1	13	11	-3%	-21%	x
NC(=O)Nn1c(CCC(=O)O)ccc1-c1ccc(F)cc1	-7	-3	u	u	9
Cc1ccccc1C(=O)N/N=C/c1ccc([N+](=O)[O-])s1	-16	-10	-49%	-88%	x
COc1cccc(NC(=O)Cc2nnc(SCC(=O)c3ccccc3)n2C)c1	17	10	-2%	7.9µM*	-5
O=S(=O)(c1ccc2ccccc2c1)N1CCN(C(=S)Nc2ccc(F)cc2)CC1	-4	2	11%	11µM*	-15
O=C(O)CSc1nnc(-c2cc3ccccc3o2)n1-c1ccccc1	0	-1	11%	u	3
c1ccc(Cc2nnc3n2CCCCC3)cc1	-22	-5	-2%	5%	x
CO/N=C\CC(=O)Nc1ccc(F)cc1	-6	6	1%	-2%	x
Nc1c(/C=C2/C=CC(=O)C(O)=C2)c(=O)nc2sc(CC(=O)N3CCCCC3)nn12	-14	3	11µM*	14µM*	-11
Cn1cnnc1SCCCN1C(=O)c2cccc3cccc(c23)C1=O	-16	-2	-2%	5%	x
Cc1cc(N2CCOCC2)nc(-c2ccccc2O)n1	-6	9	11%	-3%	x
CC(=O)N1CCN(c2ccc(NCc3cccs3)cc2)CC1	-3	-3	-7%	2%	x
COc1ccc(S(=O)(=O)N2CCN(C(=O)C3CC3)CC2)cc1Br	x	x	-1%	x	x
COc1ccccc1-c1nnc(SCC(=O)NCc2cccs2)n1N	-8	0	4%	x	x
COc1ccc2nc(NC(=O)CSc3n[nH]c(N)n3)sc2c1	x	x	-3%	x	x
COCCCn1c(SCC(=O)NC2CCCC2)nnc1-c1ccco1	-12	-2	21%	10%	x
COc1ccc(CCNC(=O)Cn2ccc3cc(S(=O)(=O)N4CCCC4)ccc32)cc1OC	-10	-5	7%	2.5µM*	-5
COc1ccccc1NC(=O)CC(=O)CSc1nnc(-c2ccc(C)cc2)n1-c1ccccc1	8	1	10%	14µM*	8
Cn1c2ccccc2c2cc(/C=N/NC(=O)c3cc(O)cc(O)c3)ccc21	-7	-3	u	-42%	x
CN(N=O)c1cc(O)ccc1O	21	10	x	18µM*	u
COCc1cc(CNC(=O)C2CCC(=O)N(Cc3ccccc3F)C2)[nH]n1 (centres undefined)	33	11	12%	3%	x
Cc1ccc(/C=C2\SC(N3CCN(C(c4ccccc4)c4ccccc4)CC3)=NC2=O)o1	-10	4	-36%	11µM*	u
COC(=O)CCCNC(=O)CN1CC(c2ccccc2)CC1=O (centres undefined)	17	-2	2%	u	5
